# The supplement of paper PMC6897291
# Structures can show the parent of a compound that is named as a salt.
# Experiments:
# [1] = tested on: U-2932; assay: growth inhibition by drug alone (1 - RLU/untreated control) (fraction); higher = stronger inhibition; details: 177Lu-lilotomab satetraxetan 0 ug/ml
# Summary of the method: (§1)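 Plates pre-printed with the Selleck Cambridge Cancer Compound library at 10/100 nM (RIVA) or 10/1,000 nM (U-2932) received 3,000 cells/well. These cells had been washed after 18 h untreated or with a radiolabelled anti-CD37 antibody conjugate (~600 MBq/mg; 0.5 µg/ml RIVA, 1 µg/ml U-2932). Growth inhibition was obtained from RealTime-Glo luminescence in relation to untreated no-drug wells. Each daily read from day 3, taken after 1 h at 37°C, was converted as 1 − RLU/mean of 48 such wells per plate.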
# [2] = tested on: RIVA; assay: as above; details: 177Lu-lilotomab satetraxetan 0 ug/ml
# Summary of the method: as §1
# [3] = tested on: U-2932; assay: growth inhibition by drug plus 177Lu-lilotomab satetraxetan (1 - RLU/untreated control) (fraction); higher = stronger inhibition; details: 177Lu-lilotomab satetraxetan 1 ug/ml
# Summary of the method: as §1
# [4] = tested on: RIVA; assay: as above; details: 177Lu-lilotomab satetraxetan 0.5 ug/ml
# Summary of the method: as §1
Compound,"growth inhibition by drug alone ([1]; 10 nM, time (day): 3)","growth inhibition by drug alone ([1]; 10 nM, time (day): 4)","growth inhibition by drug alone ([1]; 10 nM, time (day): 5)","growth inhibition by drug alone ([1]; 10 nM, time (day): 6)","growth inhibition by drug alone ([1]; 1000 nM, time (day): 3)","growth inhibition by drug alone ([1]; 1000 nM, time (day): 4)","growth inhibition by drug alone ([1]; 1000 nM, time (day): 5)","growth inhibition by drug alone ([1]; 1000 nM, time (day): 6)","growth inhibition by drug alone ([2]; 10 nM, time (day): 3)","growth inhibition by drug alone ([2]; 10 nM, time (day): 4)","growth inhibition by drug alone ([2]; 10 nM, time (day): 5)","growth inhibition by drug alone ([2]; 10 nM, time (day): 6)","growth inhibition by drug alone ([2]; 100 nM, time (day): 3)","growth inhibition by drug alone ([2]; 100 nM, time (day): 4)","growth inhibition by drug alone ([2]; 100 nM, time (day): 5)","growth inhibition by drug alone ([2]; 100 nM, time (day): 6)","growth inhibition by drug plus 177Lu-lilotomab satetraxetan ([3]; 10 nM, time (day): 3)","growth inhibition by drug plus 177Lu-lilotomab satetraxetan ([3]; 10 nM, time (day): 4)","growth inhibition by drug plus 177Lu-lilotomab satetraxetan ([3]; 10 nM, time (day): 5)","growth inhibition by drug plus 177Lu-lilotomab satetraxetan ([3]; 10 nM, time (day): 6)","growth inhibition by drug plus 177Lu-lilotomab satetraxetan ([3]; 1000 nM, time (day): 3)","growth inhibition by drug plus 177Lu-lilotomab satetraxetan ([3]; 1000 nM, time (day): 4)","growth inhibition by drug plus 177Lu-lilotomab satetraxetan ([3]; 1000 nM, time (day): 5)","growth inhibition by drug plus 177Lu-lilotomab satetraxetan ([3]; 1000 nM, time (day): 6)","growth inhibition by drug plus 177Lu-lilotomab satetraxetan ([4]; 10 nM, time (day): 3)","growth inhibition by drug plus 177Lu-lilotomab satetraxetan ([4]; 10 nM, time (day): 4)","growth inhibition by drug plus 177Lu-lilotomab satetraxetan ([4]; 10 nM, time (day): 5)","growth inhibition by drug plus 177Lu-lilotomab satetraxetan ([4]; 10 nM, time (day): 6)","growth inhibition by drug plus 177Lu-lilotomab satetraxetan ([4]; 100 nM, time (day): 3)","growth inhibition by drug plus 177Lu-lilotomab satetraxetan ([4]; 100 nM, time (day): 4)","growth inhibition by drug plus 177Lu-lilotomab satetraxetan ([4]; 100 nM, time (day): 5)","growth inhibition by drug plus 177Lu-lilotomab satetraxetan ([4]; 100 nM, time (day): 6)"
O=C1c2c(O)ccc(O)c2C(=O)c2c(NCCNCCO)ccc(NCCNCCO)c21 [Mitoxantrone Hydrochloride],0.436,0.52,0.635,0.732,0.945,0.971,0.981,0.986,0.293,0.565,0.667,0.759,0.568,0.82,0.873,0.904,0.559,0.694,0.81,0.881,0.971,0.982,0.987,0.99,0.83,0.913,0.95,0.968,0.736,0.92,0.947,0.962
CC(=O)Nc1nc(C)c(-c2ccc(Cl)c(S(=O)(=O)NCCO)c2)s1,0.075,0.0569,0.00221,-0.159,0.302,0.29,0.248,0.307,0.0212,0.026,-0.0187,-0.271,-0.0771,-0.0663,-0.1,-0.193,-0.0326,0.00318,0.0521,0.103,0.423,0.467,0.424,0.489,0.348,0.493,0.527,0.549,0.317,0.471,0.448,0.434
CCOc1ccc(Cc2cc([C@@H]3O[C@H](CO)[C@@H](O)[C@H](O)[C@H]3O)ccc2Cl)cc1 [Dapagliflozin],0.142,0.11,-0.0277,-0.0754,0.0652,0.0655,0.0265,-0.143,0.0261,0.0489,-0.0941,-0.357,-0.159,-0.0453,-0.0994,-0.161,0.0831,0.139,0.185,0.224,0.0836,0.124,0.161,0.282,0.595,0.635,0.644,0.658,0.517,0.574,0.572,0.572
COC1=CC(c2cc3ccccc3[nH]2)=N/C1=C\c1[nH]c(C)cc1C [Obatoclax mesylate (GX15-070)],0.114,0.0688,-0.0597,-0.127,0.123,0.0924,0.0457,-0.0101,0.00951,0.024,-0.054,-0.371,-0.444,-0.248,-0.309,-0.6,0.00229,0.0671,0.129,0.144,0.143,0.163,0.242,0.343,0.479,0.58,0.604,0.618,0.201,0.411,0.412,0.435
Cc1ccc([N+](=O)[O-])cc1S(=O)(=O)N(C)/N=C/c1cnc2ccc(Br)cn12,0.343,0.311,0.248,0.226,0.963,0.969,0.976,0.979,0.193,0.193,0.103,-0.15,0.507,0.599,0.585,0.539,0.346,0.371,0.418,0.47,0.969,0.975,0.981,0.985,0.675,0.726,0.736,0.726,0.775,0.854,0.868,0.889
Oc1cccc(-c2nc(N3CCOCC3)c3oc4ncccc4c3n2)c1,0.191,0.128,-0.0145,-0.0687,0.836,0.879,0.891,0.894,0.135,0.0735,0.0557,-0.0131,0.762,0.695,0.667,0.585,0.125,0.138,0.171,0.231,0.633,0.625,0.627,0.655,0.54,0.556,0.562,0.572,0.837,0.831,0.827,0.824
COc1cc(Nc2c(C#N)cnc3cc(OCCCN4CCN(C)CC4)c(OC)cc23)c(Cl)cc1Cl [Bosutinib (SKI-606)],0.086,0.0525,-0.0862,-0.0345,0.264,0.239,0.19,0.239,-0.0137,-0.0501,-0.131,-0.404,-0.377,-0.355,-0.406,-0.598,0.0416,0.085,0.124,0.135,0.333,0.281,0.33,0.431,0.588,0.626,0.647,0.638,0.263,0.36,0.378,0.403
